The results in this text go back to PubChem BioAssay (NCATS).

Each structure is given as a SMILES string. Values joined by “and” are separate entries in the source; they are usually repeats but may differ in a detail not shown here. Equal values may be shown once. Records with an inconclusive call do not appear. Entries that show only a call come without a potency. A structure can be active in one record and inactive in another. Active and inactive are the calls of the source. Calls follow the shape of the dose curve; as a rule, active = well fitted inhibition curve with a large enough effect; inconclusive = small, poorly fitted or top-dose-only effect; inactive = flat fitted curve, though single readings scatter. Non-standard residues stand in square brackets, D forms with d. Residues, ends and D or L forms follow the SMILES beside them. *: point of attachment. Sta = CC(C)C[C@H](N)[C@@H](O)CC(=O)O; Isovaleryl = CC(C)CC(=O)*
Potency is read from the fitted curve at half-maximal effect.

Chain of Glutathione peroxidase 1 (Homo sapiens) (P07203 whole entry, looked up): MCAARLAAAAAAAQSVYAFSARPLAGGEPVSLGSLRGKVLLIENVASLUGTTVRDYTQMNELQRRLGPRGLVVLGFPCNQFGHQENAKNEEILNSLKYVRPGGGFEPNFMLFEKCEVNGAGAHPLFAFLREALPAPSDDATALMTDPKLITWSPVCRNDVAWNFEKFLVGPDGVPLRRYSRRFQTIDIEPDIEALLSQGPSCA

For the assay, the target named is Glutathione peroxidase 1 (Homo sapiens) (UniProt P07203). Nature of the assay: Primary qHTS Assay for Inhibitors of Recombinant Selenoprotein Glutathione Peroxidase 1 (GPX1) (AID 1845191). Also: nearly all actives have a fitted effect of over 65% in size. The settings on record: recombinant GPX1, GR-coupled NADPH fluorescence, 15 min; series mostly up to 48.8 µM. An excerpt:
Assay Provider: Elias S.J. Arner MD PhD.
Department of Medical Biochemistry and Biophysics
Karolinska Institutet, Solna, Stockholm, Sweden
Selenoprotein glutathione peroxidases (GPX), like the ubiquitously expressed GPX1 and the ferroptosis modulator GPX4, enact their antioxidant activities by reducing hydroperoxides using glutathione. […] GPX1 and GPX4 inhibitors have thus shown promise as anti-cancer agents. Existing inhibitors are often promiscuous, or modulate GPX activity only indirectly, so novel direct inhibitors identified through screening against GPX1 and GPX4 could be valuable. Here, we developed optimized glutathione reductase (GR)-coupled GPX assays for the biochemical high-throughput screen (HTS) of almost 12,000 compounds with known mechanisms of action. Initial hits were triaged using a GR counter-screen, assessed for isoform specificity using a separate GPX2 assay, and were assessed for general selenocysteine-targeting activity using a thioredoxin reductase (TXNRD1) assay. With this suite of assays, we identified novel GPX1/GPX2- and GPX4-specific inhibitors and can here present a validated pipeline for future discovery research for selenoprotein-targeting agents.
SEQUENCE No. (e.g., 1, 2, 3, etc.); […] (e.g., Cells, Incubation, Reagent, etc.); VALUE; DESCRIPTION.
1; Reagent 1; 3 uL; GPx1 enzyme or no enzyme control in 1536-well, black, solid Greiner assay plate.
2; Compound; 25 nL; Kalypsis pin tool (Wako USA) equipped with a 1536-well pin head.
3; Incubation; 30 min; room temperature.
4; Reagent 2; 1 uL; 10 nM GPX1, 1 mM GSH, 0.5 mM CHP, 0.5 mM NADPH, 100 nM GR, 0.01% BSA substrate
5; Detection; Fluorescence; ViewLux microplate reader, excitation 340 nm and emission 450 nm.
6; Incubation; 15 min; room temperature.
7; Detection; Fluorescence; ViewLux microplate reader, excitation 340 nm and emission 450 nm.
NOTES (numbers refer to Sequence numbers above)
1. 3 uL of 16.66 nM GPX1 and 0.016% BSA in assay buffer (50 mM Tris-HCl, 2 mM EDTA (pH 7.5), 150 mM NaCl) was added to columns 3-48 of 1536-well assay plates using a BioRAPTR Flying Reagent Dispenser (Let's Go Robotics (LGR), Carlsbad, CA). A no-enzyme control (0.01% BSA in TES assay buffer) was added to columns 1-2.
2. 25 nL of test compounds and DMSO controls were added to each well with a pin tool (Kalypsys).
3. The assay plates were incubated for 30 minutes at room temperature.
4. 1 uL of master mix (500 nM glutathione reductase (GR), 5 mM reduced glutathione (GSH), 2.5 mM NADPH in assay buffer) was added. 1 uL of cumene hydroperoxide (CHP) ([2.5 mM] in 50% EtOH) was then added within 5 minutes to initiate the reaction. Final concentrations were: 10 nM GPX1, 1 mM GSH, 0.5 mM CHP, 0.5 mM NADPH, 100 nM GR, 0.01% BSA.
5. Initial fluorescence readout (t=0) at 340/450 nm was measured using a ViewLux multimodal detector (PerkinElmer, Waltham, MA).
7. Endpoint fluorescence readout (t=15) at 340/450 nm was measured 15 min after room temperature incubation.
On the technique in general: Quantitative high-throughput screening tests each substance at several concentrations.
As for `Cc1ccc(S(=O)(=O)NC(=O)NN2CC3CCCC3C2)cc1` (stereo not given), the Potency result was “inactive”.

With `CCOC(=O)C(C)Oc1cccc2c(=O)n(CC(=O)Nc3ccc4c(c3)OCCO4)ccc12` (stereo not given), the Potency entry was “inactive”.

Turning to `Clc1ccc2c(N3CCN(CCCN4CCN(c5ccnc6cc(Cl)ccc56)CC4)CC3)ccnc2c1`, the Potency entry is “inactive”.

For `Cc1ccc(C(=O)c2cc(O)c(O)c([N+](=O)[O-])c2)cc1`, the Potency entry is “inactive”.

In the case of `O=P(O)(O)C(O)(Cn1ccnc1)P(=O)(O)O`, the Potency entry was “inactive”.

`CN(C)c1ccc2nc3ccc(=[N+](C)C)cc-3sc2c1`: the Potency result was “inactive”.

With `CN1C(C(=O)Nc2ccccn2)=C(O)c2sccc2S1(=O)=O`, the Potency result is “inactive”.

`NNc1nncc2ccccc12`: the Potency entry is “inactive”.

On to `O=C(c1ccccc1)c1ccc2n1CCC2C(=O)O` (stereo not given), for which the Potency result was “inactive”.

For `C[Se]CCC(N)C(=O)O` (stereo not given), the Potency result is “inactive”.

Take `NC(=O)Cc1cccc(C(=O)c2ccccc2)c1N`: the Potency result is “inactive”.

With `COCCCOc1ccnc(CS(=O)c2nc3ccccc3[nH]2)c1C` (stereo not given), the Potency result was “inactive and 14.3 µM (active)”.

On to `CC(S)C(=O)NCC(=O)O` (stereo not given), for which the Potency result is “inactive”.

Regarding `CN(C)[C@@H](CCOc1cccc2ccccc12)c1ccccc1`, the Potency entry was “inactive”.

With `Nc1ccc(S(N)(=O)=O)cc1`, the Potency entry is “inactive”.

For the molecule `COC(=O)N[C@H](C(=O)N[C@@H](Cc1ccccc1)[C@@H](O)CN(Cc1ccc(-c2ccccn2)cc1)NC(=O)[C@@H](NC(=O)OC)C(C)(C)C)C(C)(C)C`, the Potency result was “inactive”.

As for `Nc1cccc2c1CN(C1CCC(=O)NC1=O)C2=O` (stereo not given), the Potency entry was “inactive”.

With `COC1=C(OC)C(=O)C(CCCCCCCCCCO)=C(C)C1=O`, the Potency result was “inactive and 7.28 µM (active)”.

As for `O=c1cc(N2CCOCC2)oc2c(-c3ccccc3)cccc12`, the Potency result was “inactive”.

With `CC1(C)CCC(C)(C)c2cc(NC(=O)c3ccc(C(=O)O)cc3)ccc21`, the Potency entry is “inactive”.

For the molecule `Oc1ccc(OCc2ccccc2)cc1`, the Potency entry was “inactive”.

Take `CC(=O)N1CCN(c2ccc(OC[C@H]3CO[C@](Cn4ccnc4)(c4ccc(Cl)cc4Cl)O3)cc2)CC1`: the Potency result was “inactive”.

On to `Cc1cccc(CN2CCN(C(c3ccccc3)c3ccc(Cl)cc3)CC2)c1` (stereo not given), for which the Potency entry is “inactive”.

Take `Cc1nc2n(c(=O)c1CCN1CCC(c3noc4cc(F)ccc34)CC1)CCCC2`: the Potency entry was “inactive”.

For the molecule `Cc1nccn1CC1CCc2c(c3ccccc3n2C)C1=O` (stereo not given), the Potency entry is “inactive”.

For the molecule `C[C@@H](c1ncncc1F)[C@](O)(Cn1cncn1)c1ccc(F)cc1F`, the Potency entry was “inactive”.

Regarding `CC(C)CC(=O)N[C@H](C(=O)N[C@H](C(=O)N[C@@H](CC(C)C)[C@@H](O)CC(=O)N[C@@H](C)C(=O)N[C@@H](CC(C)C)[C@@H](O)CC(=O)O)C(C)C)C(C)C` (Isovaleryl-VV[Sta]A[Sta]-OH), the Potency result is “inactive”.

In the case of `Nc1nc(Cl)nc2c1ncn2[C@H]1C[C@H](O)[C@@H](CO)O1`, the Potency result is “inactive”.

Take `Cc1nc(Nc2ncc(C(=O)Nc3c(C)cccc3Cl)s2)cc(N2CCN(CCO)CC2)n1`: the Potency entry is “inactive”.

On to `CC(=O)Nc1ccc(O)cc1`, for which the Potency result is “inactive”.

Turning to `Cc1cccc(C#Cc2ccccc2)n1`, the Potency result was “inactive”.

`Cc1c(C(=O)NN2CCCCC2)nn(-c2ccc(Cl)cc2Cl)c1-c1ccc(Cl)cc1`: the Potency entry was “inactive”.

With `c1ccc2[nH]c(-c3cscn3)nc2c1`, the Potency entry is “inactive”.

For `Oc1ccc(-c2nc(-c3ccc(F)cc3)c(-c3ccncc3)[nH]2)cc1`, the Potency entry is “inactive”.

For `NS(=O)(=O)c1cc(C(=O)O)c(NCc2ccco2)cc1Cl`, the Potency entry was “inactive”.

In the case of `O=c1c(O)c(-c2cc(O)c(O)c(O)c2)oc2cc(O)cc(O)c12`, the Potency result was “inactive”.

In the case of `O=C(O)c1cccc(-c2noc(-c3ccccc3F)n2)c1`, the Potency entry was “inactive”.

Regarding `C[C@H](Cc1ccc(O)c(O)c1)[C@@H](C)Cc1ccc(O)c(O)c1`, the Potency entry was “inactive”.

As to `Cc1nc(-c2ccc(OCC(C)C)c(C#N)c2)sc1C(=O)O`, the Potency entry is “inactive”.

On to `N=C(N)c1ccc2cc(OC(=O)c3ccc(N=C(N)N)cc3)ccc2c1`, for which the Potency entry was “inactive”.
